This is an account of results in PMC7862700, “An all-to-all approach to the identification of sequence-specific readers for epigenetic DNA modifications on cytosine”.

Holding throughout (experiment): DAPPL (digital affinity profiling via proximity ligation, sequencing); 10 mM Tris-HCl pH 7.5, 50 mM NaCl, 1 mM DTT, 4% glycerol, room temperature, 30 min; GST-TFs on glutathione beads, 16-mer random dsDNA library, 0.1% formaldehyde crosslink after washing; high values mean tight binding
One test addresses T1, FLI1 (Homo sapiens, UniProt Q01543 1-452).
T1 sequence: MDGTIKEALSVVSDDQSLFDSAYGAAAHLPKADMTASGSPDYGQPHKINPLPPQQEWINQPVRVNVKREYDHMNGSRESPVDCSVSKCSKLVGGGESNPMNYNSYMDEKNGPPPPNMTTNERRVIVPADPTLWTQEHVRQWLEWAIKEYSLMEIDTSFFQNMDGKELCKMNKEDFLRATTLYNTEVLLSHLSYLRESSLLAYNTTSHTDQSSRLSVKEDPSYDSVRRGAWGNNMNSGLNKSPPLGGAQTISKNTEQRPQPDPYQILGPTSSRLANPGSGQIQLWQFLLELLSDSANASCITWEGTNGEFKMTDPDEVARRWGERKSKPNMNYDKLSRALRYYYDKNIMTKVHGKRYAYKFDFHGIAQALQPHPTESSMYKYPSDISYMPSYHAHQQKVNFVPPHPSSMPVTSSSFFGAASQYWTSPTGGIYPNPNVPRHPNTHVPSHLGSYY
To be noted: protein: recombinant; tags: N-terminal GST; dsDNA, one strand shown. An outline of the steps: (§1)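 Sequencing on an Illumina NextSeq500 followed washing, crosslinking with 0.1% formaldehyde, proximity ligation (BsaI/T4 ligase, 1 h, 37 °C) and PCR amplification of pools that had been incubated for 30 min at room temperature with 200 nmole of a random double-stranded 16-mer DNA library in Tris/NaCl/DTT/glycerol buffer. Each pool held DNA-barcoded human transcription factors, expressed in yeast as GST fusions and captured on glutathione beads, plus a tag-only sample. Binding signal is a hexamer's read frequency for a factor divided by its frequency in the tag-only sample.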

The next test concerns the target T2, ELK1 (Homo sapiens, UniProt P19419 1-428).
T2 sequence: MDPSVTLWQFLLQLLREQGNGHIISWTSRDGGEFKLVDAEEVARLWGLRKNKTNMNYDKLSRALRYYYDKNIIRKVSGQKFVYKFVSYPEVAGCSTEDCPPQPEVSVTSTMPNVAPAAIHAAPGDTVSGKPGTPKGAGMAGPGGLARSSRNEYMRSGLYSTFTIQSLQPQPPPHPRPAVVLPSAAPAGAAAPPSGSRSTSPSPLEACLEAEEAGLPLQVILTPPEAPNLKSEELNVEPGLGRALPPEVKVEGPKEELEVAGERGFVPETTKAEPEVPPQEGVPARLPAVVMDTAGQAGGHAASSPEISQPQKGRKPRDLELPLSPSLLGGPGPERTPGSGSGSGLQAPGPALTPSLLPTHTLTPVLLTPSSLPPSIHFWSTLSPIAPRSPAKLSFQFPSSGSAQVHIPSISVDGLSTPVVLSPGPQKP
To be noted: protein: recombinant; tags: N-terminal GST; dsDNA, one strand shown. An outline of the steps:
as §1

A further test addresses T3, GABPA (Homo sapiens, UniProt Q06546 1-454).
T3 sequence: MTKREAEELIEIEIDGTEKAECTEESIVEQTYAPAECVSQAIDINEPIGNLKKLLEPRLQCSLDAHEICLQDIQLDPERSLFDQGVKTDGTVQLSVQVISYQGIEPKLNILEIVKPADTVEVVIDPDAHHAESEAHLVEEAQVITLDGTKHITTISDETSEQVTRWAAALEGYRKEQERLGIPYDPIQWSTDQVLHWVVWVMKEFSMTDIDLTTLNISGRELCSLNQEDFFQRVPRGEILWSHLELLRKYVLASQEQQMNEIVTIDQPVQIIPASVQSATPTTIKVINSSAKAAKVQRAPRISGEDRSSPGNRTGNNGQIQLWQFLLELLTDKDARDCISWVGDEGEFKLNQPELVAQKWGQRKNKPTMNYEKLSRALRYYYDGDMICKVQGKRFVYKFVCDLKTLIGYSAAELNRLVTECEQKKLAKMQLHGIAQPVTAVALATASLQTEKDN
Conditions: protein: recombinant; tags: N-terminal GST; dsDNA, one strand shown. An outline of the steps: as §1

The target of the next test is T4, ERG (Homo sapiens, UniProt P11308 1-479).
T4 sequence: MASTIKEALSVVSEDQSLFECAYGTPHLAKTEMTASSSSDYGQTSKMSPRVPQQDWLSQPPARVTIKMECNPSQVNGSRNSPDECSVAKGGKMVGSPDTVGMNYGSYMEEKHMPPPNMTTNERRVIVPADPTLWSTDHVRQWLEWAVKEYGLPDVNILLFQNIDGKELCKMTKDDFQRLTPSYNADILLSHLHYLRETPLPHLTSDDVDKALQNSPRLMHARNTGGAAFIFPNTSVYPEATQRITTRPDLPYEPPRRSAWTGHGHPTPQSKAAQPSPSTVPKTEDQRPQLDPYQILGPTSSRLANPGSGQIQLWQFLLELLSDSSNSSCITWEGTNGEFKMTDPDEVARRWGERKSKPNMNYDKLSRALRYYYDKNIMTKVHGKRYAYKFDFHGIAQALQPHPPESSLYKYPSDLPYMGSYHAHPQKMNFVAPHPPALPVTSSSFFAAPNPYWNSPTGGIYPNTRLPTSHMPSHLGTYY
Conditions: protein: recombinant; tags: N-terminal GST; dsDNA, one strand shown. An outline of the steps: as §1

The next test concerns the target ELF1 (Homo sapiens, UniProt P32519 1-619). Conditions: protein: recombinant; tags: N-terminal GST; dsDNA, one strand shown. The method, boiled down:
as §1

A further test has as its target T5, EHF (Homo sapiens, UniProt Q9NZC4 1-300).
T5 sequence: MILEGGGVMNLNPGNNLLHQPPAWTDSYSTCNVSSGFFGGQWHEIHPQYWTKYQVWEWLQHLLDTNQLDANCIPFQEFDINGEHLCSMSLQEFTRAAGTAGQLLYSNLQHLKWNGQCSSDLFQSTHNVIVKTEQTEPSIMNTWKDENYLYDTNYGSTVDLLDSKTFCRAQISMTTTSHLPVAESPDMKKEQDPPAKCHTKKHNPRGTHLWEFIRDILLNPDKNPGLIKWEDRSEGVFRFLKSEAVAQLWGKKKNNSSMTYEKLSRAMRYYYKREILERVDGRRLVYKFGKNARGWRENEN
Conditions: protein: recombinant; tags: N-terminal GST; dsDNA, one strand shown. An outline of the steps: as §1

The next test deals with SPI1 (Homo sapiens, UniProt P17947 1-270). Conditions: protein: recombinant; tags: N-terminal GST; dsDNA, one strand shown. An outline of the steps: as §1
For the next test, the target named is SPIB (Homo sapiens, UniProt Q01892 1-262). To be noted: protein: recombinant; tags: N-terminal GST; dsDNA, one strand shown. An outline of the steps: as §1
SPIB, sequence (Q01892 whole entry): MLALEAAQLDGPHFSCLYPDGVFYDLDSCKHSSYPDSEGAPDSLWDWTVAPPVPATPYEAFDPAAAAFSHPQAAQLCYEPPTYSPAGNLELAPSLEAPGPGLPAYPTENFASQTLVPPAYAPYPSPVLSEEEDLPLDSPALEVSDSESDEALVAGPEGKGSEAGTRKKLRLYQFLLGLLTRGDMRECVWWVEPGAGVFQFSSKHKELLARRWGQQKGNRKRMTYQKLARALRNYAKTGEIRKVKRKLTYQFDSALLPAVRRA
The next test deals with T6, ELK3 (Homo sapiens, UniProt P41970 1-407).
T6 sequence: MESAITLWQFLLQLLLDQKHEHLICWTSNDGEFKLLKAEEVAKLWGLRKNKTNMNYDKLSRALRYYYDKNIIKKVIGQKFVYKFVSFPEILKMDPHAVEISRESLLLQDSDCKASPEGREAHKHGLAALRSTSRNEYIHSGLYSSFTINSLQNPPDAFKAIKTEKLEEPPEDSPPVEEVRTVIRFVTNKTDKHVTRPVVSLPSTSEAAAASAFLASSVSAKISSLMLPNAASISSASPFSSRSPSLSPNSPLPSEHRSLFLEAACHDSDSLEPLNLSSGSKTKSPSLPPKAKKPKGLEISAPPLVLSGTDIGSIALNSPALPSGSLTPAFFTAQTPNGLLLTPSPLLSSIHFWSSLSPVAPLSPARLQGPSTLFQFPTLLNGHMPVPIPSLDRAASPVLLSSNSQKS
Conditions: protein: recombinant; tags: N-terminal GST; dsDNA, one strand shown. An outline of the steps:
as §1

The target of the next test is T7, FEV (Homo sapiens, UniProt Q99581 1-238).
T7 sequence: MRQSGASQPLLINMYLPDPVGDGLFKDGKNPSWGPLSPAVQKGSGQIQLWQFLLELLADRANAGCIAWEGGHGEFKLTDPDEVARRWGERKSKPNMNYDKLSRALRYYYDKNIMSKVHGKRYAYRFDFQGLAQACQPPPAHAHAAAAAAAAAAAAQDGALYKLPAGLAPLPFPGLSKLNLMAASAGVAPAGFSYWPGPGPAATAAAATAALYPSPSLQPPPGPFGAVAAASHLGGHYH
To be noted: protein: recombinant; tags: N-terminal GST; dsDNA, one strand shown. An outline of the steps: as §1

The target of another test is ETV5 (Homo sapiens, UniProt P41161 1-510). Conditions: protein: recombinant; tags: N-terminal GST; dsDNA, one strand shown. An outline of the steps:
as §1

The target in the next test is HSF1 (Homo sapiens, UniProt Q00613 1-529). Conditions: protein: recombinant; tags: N-terminal GST; chain copies: 3; dsDNA, one strand shown. An outline of the steps: as §1
HSF1, sequence (Q00613 whole entry): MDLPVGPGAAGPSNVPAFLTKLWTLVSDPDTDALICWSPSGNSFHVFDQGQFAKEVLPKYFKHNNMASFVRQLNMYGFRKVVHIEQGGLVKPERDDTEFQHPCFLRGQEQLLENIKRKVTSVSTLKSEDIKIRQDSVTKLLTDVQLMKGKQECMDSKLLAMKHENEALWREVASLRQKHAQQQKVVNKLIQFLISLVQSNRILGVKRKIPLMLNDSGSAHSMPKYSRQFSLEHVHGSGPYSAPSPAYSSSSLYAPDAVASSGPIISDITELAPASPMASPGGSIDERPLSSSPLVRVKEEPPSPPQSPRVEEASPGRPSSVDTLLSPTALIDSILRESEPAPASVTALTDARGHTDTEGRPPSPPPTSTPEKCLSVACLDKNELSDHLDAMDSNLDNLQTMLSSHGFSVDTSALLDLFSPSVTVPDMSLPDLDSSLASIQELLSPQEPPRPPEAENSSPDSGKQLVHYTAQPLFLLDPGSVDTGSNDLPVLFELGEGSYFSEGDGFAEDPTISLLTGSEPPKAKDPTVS
A further test addresses T8, SPIC (Homo sapiens, UniProt Q8N5J4 1-248).
T8 sequence: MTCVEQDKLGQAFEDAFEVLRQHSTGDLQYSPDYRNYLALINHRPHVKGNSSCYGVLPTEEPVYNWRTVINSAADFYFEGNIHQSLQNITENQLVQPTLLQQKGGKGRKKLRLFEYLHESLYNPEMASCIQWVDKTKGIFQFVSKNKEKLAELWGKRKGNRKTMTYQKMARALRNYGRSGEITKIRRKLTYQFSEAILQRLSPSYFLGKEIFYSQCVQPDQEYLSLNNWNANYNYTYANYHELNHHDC
Conditions: protein: recombinant; tags: N-terminal GST; dsDNA, one strand shown. The method, boiled down:
as §1

The next test has as its target ELF4 (Homo sapiens, UniProt Q99607 1-663). To be noted: protein: recombinant; tags: N-terminal GST; dsDNA, one strand shown. An outline of the steps: as §1
A further test has as its target T9, ELK4 (Homo sapiens, UniProt P28324-2 1-405).
T9 sequence: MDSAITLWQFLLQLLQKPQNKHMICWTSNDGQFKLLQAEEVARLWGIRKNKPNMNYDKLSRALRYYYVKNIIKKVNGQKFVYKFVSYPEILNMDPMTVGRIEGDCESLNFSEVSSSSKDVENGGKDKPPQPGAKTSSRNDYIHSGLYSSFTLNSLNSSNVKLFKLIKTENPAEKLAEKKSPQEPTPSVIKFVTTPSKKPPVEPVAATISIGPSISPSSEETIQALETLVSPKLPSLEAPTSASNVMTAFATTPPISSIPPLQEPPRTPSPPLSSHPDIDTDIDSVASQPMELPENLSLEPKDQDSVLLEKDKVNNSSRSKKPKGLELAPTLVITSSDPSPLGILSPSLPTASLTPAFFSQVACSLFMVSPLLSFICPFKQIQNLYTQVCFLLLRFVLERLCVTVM
To be noted: protein: recombinant; tags: N-terminal GST; dsDNA, one strand shown. An outline of the steps:
as §1

In the next test the target is T10, ETV2 (Homo sapiens, UniProt O00321 1-342).
T10 sequence: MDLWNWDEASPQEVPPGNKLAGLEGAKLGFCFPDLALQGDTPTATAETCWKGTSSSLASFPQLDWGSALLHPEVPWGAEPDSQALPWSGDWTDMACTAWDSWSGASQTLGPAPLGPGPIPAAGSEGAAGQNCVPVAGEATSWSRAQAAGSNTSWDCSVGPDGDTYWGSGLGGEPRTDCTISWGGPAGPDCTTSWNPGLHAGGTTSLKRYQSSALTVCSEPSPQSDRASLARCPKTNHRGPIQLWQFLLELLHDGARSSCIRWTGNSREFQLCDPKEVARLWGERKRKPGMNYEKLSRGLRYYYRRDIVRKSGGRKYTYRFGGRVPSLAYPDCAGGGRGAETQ
To be noted: protein: recombinant; tags: N-terminal GST; dsDNA, one strand shown. The method, boiled down:
as §1

The target in a further test is T11, ELF3 (Homo sapiens, UniProt P78545 1-371).
T11 sequence: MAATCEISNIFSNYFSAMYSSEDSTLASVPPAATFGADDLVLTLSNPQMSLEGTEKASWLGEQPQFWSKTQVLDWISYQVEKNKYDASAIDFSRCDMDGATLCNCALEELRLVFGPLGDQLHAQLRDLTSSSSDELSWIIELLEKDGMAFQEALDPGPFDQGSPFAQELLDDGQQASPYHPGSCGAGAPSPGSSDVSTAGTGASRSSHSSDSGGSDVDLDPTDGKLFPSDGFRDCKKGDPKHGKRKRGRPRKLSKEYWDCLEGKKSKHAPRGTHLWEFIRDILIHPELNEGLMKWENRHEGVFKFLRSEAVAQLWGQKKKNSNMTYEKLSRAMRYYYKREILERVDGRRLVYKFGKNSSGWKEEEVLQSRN
Conditions: protein: recombinant; tags: N-terminal GST; dsDNA, one strand shown. The method, boiled down: as §1

Another test concerns the target ETV1 (Homo sapiens, UniProt P50549 1-477). Conditions: protein: recombinant; tags: N-terminal GST; dsDNA, one strand shown. An outline of the steps:
as §1

ETV5, sequence (P41161 whole entry): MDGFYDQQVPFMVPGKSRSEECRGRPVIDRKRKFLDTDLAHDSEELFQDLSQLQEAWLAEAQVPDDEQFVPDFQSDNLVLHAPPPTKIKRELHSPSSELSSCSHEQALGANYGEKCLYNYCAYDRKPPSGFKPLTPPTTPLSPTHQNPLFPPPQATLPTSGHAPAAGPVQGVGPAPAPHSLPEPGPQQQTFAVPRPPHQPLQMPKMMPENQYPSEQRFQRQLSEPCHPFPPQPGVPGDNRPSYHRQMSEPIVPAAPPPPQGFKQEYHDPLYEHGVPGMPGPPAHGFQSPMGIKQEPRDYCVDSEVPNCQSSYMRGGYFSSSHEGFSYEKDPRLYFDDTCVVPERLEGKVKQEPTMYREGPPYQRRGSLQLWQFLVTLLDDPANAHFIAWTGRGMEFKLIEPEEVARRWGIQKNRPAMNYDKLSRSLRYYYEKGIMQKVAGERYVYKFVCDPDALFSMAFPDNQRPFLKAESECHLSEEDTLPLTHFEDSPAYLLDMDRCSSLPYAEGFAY
ELF1, sequence (P32519 whole entry): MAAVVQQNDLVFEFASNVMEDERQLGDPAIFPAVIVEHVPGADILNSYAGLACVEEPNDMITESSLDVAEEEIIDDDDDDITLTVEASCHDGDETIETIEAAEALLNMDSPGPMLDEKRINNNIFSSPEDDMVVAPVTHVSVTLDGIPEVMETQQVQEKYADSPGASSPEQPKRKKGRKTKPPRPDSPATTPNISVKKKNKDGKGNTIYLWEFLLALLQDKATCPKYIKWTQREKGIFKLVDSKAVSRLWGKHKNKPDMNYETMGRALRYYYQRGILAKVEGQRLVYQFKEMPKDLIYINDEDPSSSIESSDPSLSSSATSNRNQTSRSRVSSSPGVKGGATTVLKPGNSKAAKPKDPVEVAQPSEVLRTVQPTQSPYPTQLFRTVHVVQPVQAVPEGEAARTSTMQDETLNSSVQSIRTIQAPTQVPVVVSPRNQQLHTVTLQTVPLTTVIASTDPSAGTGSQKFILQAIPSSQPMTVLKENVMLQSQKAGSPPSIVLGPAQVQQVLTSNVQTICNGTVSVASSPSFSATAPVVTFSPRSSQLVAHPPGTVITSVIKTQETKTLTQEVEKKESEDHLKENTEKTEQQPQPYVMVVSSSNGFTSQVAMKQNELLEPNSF
ETV1, sequence (P50549 whole entry): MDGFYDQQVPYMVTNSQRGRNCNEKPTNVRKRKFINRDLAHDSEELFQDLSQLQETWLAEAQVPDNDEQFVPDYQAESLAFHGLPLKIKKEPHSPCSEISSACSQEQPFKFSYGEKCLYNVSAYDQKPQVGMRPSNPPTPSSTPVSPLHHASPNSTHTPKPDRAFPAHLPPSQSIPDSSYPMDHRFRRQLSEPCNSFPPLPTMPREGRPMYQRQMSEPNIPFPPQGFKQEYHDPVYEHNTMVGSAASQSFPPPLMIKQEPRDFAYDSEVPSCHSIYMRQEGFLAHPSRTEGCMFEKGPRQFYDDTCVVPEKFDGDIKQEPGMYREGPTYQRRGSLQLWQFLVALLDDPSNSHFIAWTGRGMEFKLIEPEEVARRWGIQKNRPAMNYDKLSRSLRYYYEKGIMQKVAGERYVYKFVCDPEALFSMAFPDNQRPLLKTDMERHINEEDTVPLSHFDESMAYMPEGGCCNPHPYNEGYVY
ELF4, sequence (Q99607 whole entry): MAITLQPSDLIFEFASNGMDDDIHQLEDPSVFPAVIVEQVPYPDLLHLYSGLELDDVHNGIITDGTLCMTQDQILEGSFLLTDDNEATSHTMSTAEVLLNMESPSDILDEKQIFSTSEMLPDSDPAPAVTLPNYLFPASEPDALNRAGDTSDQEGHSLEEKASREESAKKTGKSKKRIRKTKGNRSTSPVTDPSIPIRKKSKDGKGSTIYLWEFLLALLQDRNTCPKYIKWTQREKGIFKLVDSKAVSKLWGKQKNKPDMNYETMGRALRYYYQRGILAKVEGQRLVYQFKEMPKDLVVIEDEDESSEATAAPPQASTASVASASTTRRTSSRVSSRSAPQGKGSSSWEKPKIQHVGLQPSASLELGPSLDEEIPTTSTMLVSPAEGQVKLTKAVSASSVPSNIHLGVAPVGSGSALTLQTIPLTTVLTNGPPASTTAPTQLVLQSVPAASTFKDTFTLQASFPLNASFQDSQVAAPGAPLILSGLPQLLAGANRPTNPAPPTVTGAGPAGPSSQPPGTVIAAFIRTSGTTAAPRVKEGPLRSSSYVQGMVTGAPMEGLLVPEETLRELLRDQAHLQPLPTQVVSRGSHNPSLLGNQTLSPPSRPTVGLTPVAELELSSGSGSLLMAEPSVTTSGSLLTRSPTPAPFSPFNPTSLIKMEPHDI

Regarding CGTCCC, the binding signal in the test with FLI1 is 1.3 fold enrichment (6-mer frequency, TF over GST control); with ELK1, 1.39 fold enrichment (6-mer frequency, TF over GST control); with GABPA it was 1.42 fold enrichment (6-mer frequency, TF over GST control); with ERG, 1.37 fold enrichment (6-mer frequency, TF over GST control); with ELF1, 1.36 fold enrichment (6-mer frequency, TF over GST control); with EHF it was 1.44 fold enrichment (6-mer frequency, TF over GST control). Further, the binding signal in the test with SPI1 is 1.23 fold enrichment (6-mer frequency, TF over GST control); with SPIB, 1.31 fold enrichment (6-mer frequency, TF over GST control); with ELK3 it was 1.57 fold enrichment (6-mer frequency, TF over GST control); with FEV, 1.34 fold enrichment (6-mer frequency, TF over GST control); in the test with ETV5, 1.3 fold enrichment (6-mer frequency, TF over GST control); with HSF1, 1.08 fold enrichment (6-mer frequency, TF over GST control). Besides, the binding signal in the test with SPIC was 1.38 fold enrichment (6-mer frequency, TF over GST control); with ELF4, 1.27 fold enrichment (6-mer frequency, TF over GST control); in the test with ELK4 it was 1.39 fold enrichment (6-mer frequency, TF over GST control); in the test with ETV2, 1.12 fold enrichment (6-mer frequency, TF over GST control); with ELF3, 1.45 fold enrichment (6-mer frequency, TF over GST control); with ETV1 it was 1.34 fold enrichment (6-mer frequency, TF over GST control).
